Screening results from PubChem.
An excerpt weighted towards active compounds, which were near 3.2% of everything screened.
Vaccinia mCherry – vaccinia inhibition (mCherry reporter); Potency, µM (titrated, usually from 36.5 µM), hits mostly inhibitors; 310,000 compounds, 0.63% hits; Vaccinia virus mCherry reporter infection, fluorescence; calls by dose curve; tested in A549 cells; note: nearly all actives have a fitted effect of over 35% in size
FMDV inh – foot and mouth disease virus antiviral activity; FMDV antiviral cell-based qHTS; Potency, µM (series often up to 57.9 µM), usual class: inhibitors; 410,000 compounds, 1.2% hits; AID 1159524; calls by dose curve; tested in HEK293T cells; note: read-out not given here; nearly all actives have a fitted effect of over 45% in size
Vaccinia Venus – vaccinia inhibition (Venus reporter) | Vaccinia virus Venus reporter expression, fluorescence | 330,000 compounds, 0.46% hits | AID 720580 | Potency, µM (highest dose often 36.5 µM), most hits filed as inhibitors; calls by dose curve; tested in A549 cells; note: nearly all actives have a fitted effect of over 30% in size
MARV entry inh – Marburg virus entry inhibition; Marburg virus pseudotyped entry inhibition, cell reporter; Potency, µM (series often up to 37.8 µM), most hits filed as inhibitors; 300,000 compounds, 1.8% hits; calls by dose curve; tested in HEK293 cells
LASV entry inh – Lassa virus entry inhibition; 300,000 compounds, 1.2% hits; Lassa virus pseudotype entry inhibition, cell reporter; Potency, µM (top dose mostly 37.9 µM), hits mostly inhibitors; AID 540256; calls by dose curve; tested in HEK293 cells; note: nearly all actives have a fitted effect of over 50% in size
A number is an active result; n = inactive; u = inconclusive; x = not tested or not shown; ! = a repeat was not active; [ ] = remark or other dose.

SMILES | Vaccinia mCherry | FMDV inh | Vaccinia Venus | MARV entry inh | LASV entry inh
C#CCN(C[C@H]1[C@H](OC(=O)Nc2c(C)noc2C)[C@H](OC(=O)Nc2c(C)noc2C)C[C@@H](C(=O)OC)[C@H]1C(=O)OC)S(=O)(=O)c1ccc(C)cc1 | n | 31.6µM | n | x | x
C[C@H](Cc1ccc(O)c(O)c1)[C@@H](C)Cc1ccc(O)c(O)c1 | n | n | n | 14µM | u
CCCC1=Nc2cc(C(=O)NCCCOC(C)C)ccc2Sc2ccccc21 | x | n | x | u | 6.5µM
CCN(c1ccccc1)S(=O)(=O)c1ccc(N)c(OC)c1 | n | n | n | 3.16µM | u
O=C(Nc1sc2c(c1C(=O)O)CCC2)c1ccco1 | x | n | x | n | n
CS(=O)(=O)c1ccc(Sc2nc3ccccc3s2)c([N+](=O)[O-])c1 | u | 35µM | u | 11µM | u
Cc1cc2c(c(-c3ccc(Cl)cc3)c1)OC(CNC(=O)CCC(=O)N(C)C)C2 (configuration not stated) | n | n | n | x | x
COc1ccc(Nc2nc(Nc3ccc(OC)cc3OC)nc(N3CCN(C)CC3)n2)c(OC)c1 | n | u | n | u | u
COc1ccc(Nc2nc(N3CCCC3)nc(N3CCCC3)n2)c(OC)c1 | x | n | x | 2.06µM | n
CCCCNc1c(-c2ccc(SC3CCCCC3)c(OC)c2)nc2ccc(C)cn12 | n | 28µM! | u | x | x
O=C(CSc1cn(CCNC(=O)c2cccc(C(F)(F)F)c2)c2ccccc12)Nc1ccc2c(c1)OCCO2 | u | 25µM | u | u | u
CCCCN(CC)CCCNC(=O)c1cc2c(=O)n(CC)c3ccccc3c2s1 | n | n | u | 11µM | n
CCOC(=O)c1c(CC(C)C)csc1NC(=O)COC(=O)c1ccc(O)cc1 | n | 35.5µM | n | n | u
COc1cc(Cl)c(C)cc1NC(=O)Cn1cc(S(=O)(=O)N2CCC(C)CC2)c2ccccc2c1=O | n | n | n | n | n
C=CCn1c(=O)c2c(nc(-c3ccccc3)n2C)n(C)c1=O | n | n | n | x | x
O=C(NCc1cccnc1)C1CCN(S(=O)(=O)c2cc([N+](=O)[O-])ccc2Cl)CC1 | 14.1µM | u | u | n | n
CCN(/C(N)=N/c1nc(C)cc(C)n1)c1ccccc1 | n | n | n | n | n
CCc1ccc2c(CN3CCN(S(=O)(=O)c4cccs4)CC3)cc(=O)oc2c1 | n | u | u | u | 2.51µM
CCN1CCCC1CNC(=O)c1cnn(-c2nccc(-c3cc4ccccc4o3)n2)c1C (configuration not stated) | n | n | n | x | x
CC(=O)c1ccc(C(=O)N(CCCN(C)C)c2nc3c(C)c(C)ccc3s2)cc1 | n | n | n | x | u
Cc1ccc(NC(=O)CC2CC2)cc1-c1ccc(C(=O)NCC2CC2)cc1 | x | x | x | x | 3.97µM
CC1=NN(c2cccc(C(=O)O)c2)C(=O)/C1=C\C=C/c1ccccc1 | n | 10µM | n | u | u
O=C(Nc1ccc(N2CCCCC2)cc1)c1ccc([N+](=O)[O-])o1 | u | n | n | u | u
CC(=O)c1ccc(N2CCN(C(=O)c3cccc(Oc4ccccc4)c3)CC2)cc1 | n | n | n | u | 3.16µM
C=CC[n+]1ccc(/C=C2\C=Cc3cc(C)ccc3N2CC)c2ccccc21 | x | 35µM | x | x | x
SMILES | Vaccinia mCherry | FMDV inh | Vaccinia Venus | MARV entry inh | LASV entry inh
CC1(C)CC(=O)C2=C(C1)NC(SCC(=O)Nc1ccccc1)=C(C#N)C21CCCCC1 | x | 28.2µM | n | u | n
CCN(CC)c1ccc(C2Nc3cccc4cccc(c34)N2)c(O)c1 | x | n | x | u | n
CCOc1ccc(N(C)S(=O)(=O)c2ccc(C)c(C(=O)N3CCN(Cc4ccc5c(c4)OCO5)CC3)c2)cc1 | n | 22.4µM | u | n | u
CCOC(=O)c1cc2c(C)n(-c3ccc(C)cc3)c(C)c2ccc1=O | x | n | x | 25.9µM | u
CCc1nc2c(OCc3ccc(F)cc3)cccn2c1N(C)C(=O)c1ccco1 | n | n | n | x | x
COc1ccccc1N1CCN(Cc2cc(COC(C)C)c3cccnc3c2O)CC1 | u | n | u | 3.98µM | u
N#CCc1cc2ccc3cccc4ccc(c1)c2c34 | x | n | x | x | x
CC1C(=O)N(Cc2cn(CCC3OCCCO3)nn2)CCS(=O)(=O)N1Cc1ccc(-c2ccc(Cl)c(Cl)c2)cc1 (configuration not stated) | n | u | u | x | x
Cc1ccc2nc(N(CCCN(C)C)C(=O)c3sc4ccccc4c3Cl)sc2c1 | n | 18µM | n | n | u
O=C(Nc1ccccc1)c1cccc(-c2nnc(-c3ccccc3)o2)c1 | x | n | n | n | n
O=C(Nc1ccc(F)cc1)C(c1ccnc2ccccc12)N1CCN(C(=O)c2ccco2)CC1 (configuration not stated) | u | n | n | x | x
O=C(Cc1ccc(OCCc2ccccc2)cc1)NO | n | x | n | x | x
CCOC(=O)C1=C(c2ccccc2)NC(SCC(=O)Nc2cccc(C)c2)=C(C#N)C1c1ccco1 (configuration not stated) | x | n | x | u | n
CN1CCN(c2ncc3c(n2)CCN(Cc2ccccc2Cl)C3)CC1 | n | n | n | x | n
COc1ccc(N=C2NN=C(c3ccc4c(c3)OCCO4)CS2)cc1 | x | n | n | n | n
CCCCCCN1C=CC(=C2C(=O)c3ccccc3C2=O)C=C1 | x | n | x | x | x
CN(C)c1ccc(-c2cncnc2Nc2ccccc2)cc1 | x | n | x | x | x
COc1ccc(C(=O)/C=C/c2ccc(OC)c(CN3CCOCC3)c2)cc1 | 10µM | 14µM | u | u | u
CCN(CC)S(=O)(=O)c1ccc(Cl)c(NC(=O)COC(=O)c2cccn2C)c1 | u | 12.6µM | n | u | n
CC1=CC[C@@H](COc2ccccc2)O[C@@]2(C1)C(=O)N(Cc1ccccc1C(F)(F)F)c1ccccc12 | x | x | x | n | x
c1cc2n(c1)-c1c(ccc3c1OCO3)CNC2c1ccc2c(c1)OCO2 (configuration not stated) | x | n | n | u | n
Cc1nn(CC(=O)NCc2ccc(OC(C)C)cc2)c(=O)c2c(C)n(-c3ccc(Cl)cc3)nc12 | n | u | n | x | n
COc1ccc(NS(=O)(=O)c2cccc(NC(=O)c3ccc(S(=O)(=O)N4CCCCCC4)cc3)c2)cc1 | u | n | u | 3.5µM | 8.2µM
COCCNC(=O)Cn1c(=O)n(CCCC(=O)NCc2ccc3c(c2)OCO3)c(=O)c2sccc21 | n | n | n | u | 4.47µM
Cn1nnnc1Sc1ncnc2scc(-c3cccc4c3sc3ccccc34)c12 | x | 28µM | x | x | x
SMILES | Vaccinia mCherry | FMDV inh | Vaccinia Venus | MARV entry inh | LASV entry inh
O=C(NNC(=O)c1ccc(O)c(Cl)c1)c1cccc(S(=O)(=O)N2CCOCC2)c1 | n | n | n | 10µM | n
COc1ccc(Nc2nc(NC(C)(C)C)nc(N3CCCC3)n2)c(OC)c1 | x | u | x | 5.17µM | n
O=C(c1cc(-c2ccccc2)on1)N1CCCCCC1 | n | n | n | u | 12.6µM
Cc1ccc(CN2C[C@@H](Sc3nc(C)cc(C)n3)C[C@H]2C(=O)N2CCN(c3ccccc3F)CC2)cc1 | n | n | n | x | x
Cc1cccc(N2CCN(C(=O)CCc3c(C)nc4c(c3C)c(=O)n(C)c(=O)n4C)CC2)c1C | n | n | n | n | n
Cc1ccc(NC(=O)CSc2nnc(C)n2-c2ccccc2)cc1 | n | n | n | n | n
O=C1C2C3C=CC(CC3)C2C(=O)N1c1ccccc1 (configuration not stated) | x | n | x | x | x
Cc1sc2ncnc(Sc3nnnn3-c3ccccc3)c2c1C | 11µM! | x | u | u | u
CN(C)c1ccc(/C=C/c2ccc3cc(N)ccc3n2)cc1 | n | x | n | x | x
CC(C)C(=O)Nc1cc2c3c(c1)CCN3C(=O)CC2 | x | n | x | x | x
